Results as given in PubChem BioAssay AID1159580 (chemical genetic matrix, 2015).
The whole screen tested about 5,500 compounds, of which about 2,000 (36%) were called active. Inconclusive results (about 18%) are left out. Rule as the data show it: active = normalized growth mostly below about 0.91 (no sharp cut-off); inconclusive = no clear call, values can overlap the other calls; inactive = mostly above about 0.92. The list shows a part of the results.

Assay: chemical genetic growth profiling, strain panel (AID 1159580);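 also: tested at 20 µM; growth read once vehicle control cultures reached saturation at 30 °C; 1 = growth at the plate median or of vehicle wells; lower values mean less growth of the strain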
Conditions: growth OD

Measured: normalized growth

CC1(C)C=Cc2c(cc3occ(-c4ccc5c(c4)OCO5)c(=O)c3c2O)O1
active: S. cerevisiae deletion strains, locus YBL061C, strain skt5, active compounds read low 0.839 | S. cerevisiae deletion strains, locus YBR023C, strain chs3, active compounds read low 0.884 | S. cerevisiae deletion strains, locus YBR231C, strain swc5, active compounds read low 0.864 | S. cerevisiae deletion strains, locus YCL011C, strain gbp2, active compounds read low 0.897 | S. cerevisiae deletion strains, locus YDR069C, strain doa4, active compounds read low 0.811 | S. cerevisiae deletion strains, locus YDR297W, strain sur2, active compounds read low 0.91 | S. cerevisiae deletion strains, locus YER015W, strain faa2, active compounds read low 0.841 | S. cerevisiae deletion strains, locus YGL086W, strain mad1, active compounds read low 0.922 | S. cerevisiae deletion strains, locus YGL173C, strain kem1, active compounds read low 0.817 | S. cerevisiae deletion strains, locus YGL248W, strain PDE1, active compounds read low 0.883 | S. cerevisiae deletion strains, locus YGL253W, strain hxk2, active compounds read low 0.894 | S. cerevisiae deletion strains, locus YHR027C, strain rpn1, active compounds read low 0.749 | S. cerevisiae deletion strains, locus YJL095W, strain BCK1 (second series), active compounds read low 0.918 | S. cerevisiae deletion strains, locus YLR221C, strain rsa3, active compounds read low 0.897 | S. cerevisiae deletion strains, locus YLR342W, strain FKS1, active compounds read low 0.907 | S. cerevisiae deletion strains, locus YMR058W, strain fet3, active compounds read low 0.676 | S. cerevisiae deletion strains, locus YNL209W, strain ssb2, active compounds read low 0.738 | S. cerevisiae deletion strains, locus YOR070C, strain gyp1, active compounds read low 0.905 | S. cerevisiae deletion strains, locus YPL051W, strain arl3, active compounds read low 0.855 | S. cerevisiae strains, strain wild type, active compounds read low 0.889
inactive: S. cerevisiae deletion strains, locus YAL013W, strain DEP1, active compounds read low 0.996 | S. cerevisiae deletion strains, locus YAL021C, strain ccr4, active compounds read low 0.931 | S. cerevisiae deletion strains, locus YAL026C, strain drs2, active compounds read low 0.995 | S. cerevisiae deletion strains, locus YAL030W, strain snc1, active compounds read low 0.938 | S. cerevisiae deletion strains, locus YBR009C, strain hhf1, active compounds read low 0.982 | S. cerevisiae deletion strains, locus YBR021W, strain FUR4, active compounds read low 1 | S. cerevisiae deletion strains, locus YBR171W, strain sec66, active compounds read low 0.998 | S. cerevisiae deletion strains, locus YBR229C, strain ROT2, active compounds read low 1.01 | S. cerevisiae deletion strains, locus YBR279W, strain paf1, active compounds read low 0.988 | S. cerevisiae deletion strains, locus YCL016C, strain dcc1, active compounds read low 0.994 | S. cerevisiae deletion strains, locus YCL029C, strain bik1, active compounds read low 1 | S. cerevisiae deletion strains, locus YCL061C, strain MRC1, active compounds read low 0.977 | S. cerevisiae deletion strains, locus YCL069W, strain vba3, active compounds read low 0.971 | S. cerevisiae deletion strains, locus YCR088W, strain abp1, active compounds read low 0.995 | S. cerevisiae deletion strains, locus YDL005C, strain med2, active compounds read low 0.998 | S. cerevisiae deletion strains, locus YDL035C, strain GPR1, active compounds read low 0.908 | S. cerevisiae deletion strains, locus YDL040C, strain nat1, active compounds read low 0.991 | S. cerevisiae deletion strains, locus YDL074C, strain BRE1, active compounds read low 1.01 | S. cerevisiae deletion strains, locus YDL101C, strain DUN1, active compounds read low 1.01 | S. cerevisiae deletion strains, locus YDL134C, strain PPH21, active compounds read low 0.923 | S. cerevisiae deletion strains, locus YDL185W, strain tfp1, active compounds read low 1 | S. cerevisiae deletion strains, locus YDL192W, strain arf1, active compounds read low 0.956 | S. cerevisiae deletion strains, locus YDR001C, strain nth1, active compounds read low 0.998 | S. cerevisiae deletion strains, locus YDR101C, strain arx1, active compounds read low 0.983 | S. cerevisiae deletion strains, locus YDR137W, strain rgp1, active compounds read low 1.04 | S. cerevisiae deletion strains, locus YDR159W, strain sac3, active compounds read low 1 | S. cerevisiae deletion strains, locus YDR162C, strain NBP2, active compounds read low 0.976 | S. cerevisiae deletion strains, locus YDR195W, strain ref2 1.01 | S. cerevisiae deletion strains, locus YDR318W, strain mcm21, active compounds read low 0.97 | S. cerevisiae deletion strains, locus YDR334W, strain swr1, active compounds read low 0.95 | S. cerevisiae deletion strains, locus YDR335W, strain msn5, active compounds read low 0.978 | S. cerevisiae deletion strains, locus YDR388W, active compounds read low 0.993 | S. cerevisiae deletion strains, locus YDR392W, strain spt3, active compounds read low 0.873 | S. cerevisiae deletion strains, locus YDR502C, strain sam2, active compounds read low 0.989 | S. cerevisiae deletion strains, locus YEL003W, strain gim4, active compounds read low 0.932 | S. cerevisiae deletion strains, locus YEL037C, strain rad23, active compounds read low 0.977 | S. cerevisiae deletion strains, locus YEL061C, strain CIN8 (second series), active compounds read low 0.98 | S. cerevisiae deletion strains, locus YEL061C, strain CIN8, active compounds read low 0.981 | S. cerevisiae deletion strains, locus YER016W, strain bim1, active compounds read low 0.988 | S. cerevisiae deletion strains, locus YER110C, active compounds read low 1.04 | S. cerevisiae deletion strains, locus YER111C, strain swi4, active compounds read low 0.98 | S. cerevisiae deletion strains, locus YER155C, strain BEM2 (second series), active compounds read low 0.947 | S. cerevisiae deletion strains, locus YER155C, strain BEM2, active compounds read low 1.02 | S. cerevisiae deletion strains, locus YER167W, strain BCK2, active compounds read low 0.967 | S. cerevisiae deletion strains, locus YFR010W, strain ubp6, active compounds read low 0.91 | S. cerevisiae deletion strains, locus YGL078C, strain dbp3, active compounds read low 1.02 | S. cerevisiae deletion strains, locus YGL167C, strain pmr1, active compounds read low 1.01 | S. cerevisiae deletion strains, locus YGL227W, strain vid30, active compounds read low 1.01 | S. cerevisiae deletion strains, locus YGL240W, strain doc1, active compounds read low 1.02 | S. cerevisiae deletion strains, locus YGR078C, strain PAC10, active compounds read low 0.98 | S. cerevisiae deletion strains, locus YGR135W, strain pre9, active compounds read low 0.964 | S. cerevisiae deletion strains, locus YGR252W, strain gcn5, active compounds read low 1.02 | S. cerevisiae deletion strains, locus YHR013C, strain ard1, active compounds read low 0.982 | S. cerevisiae deletion strains, locus YHR030C, strain SLT2, active compounds read low 0.945 | S. cerevisiae deletion strains, locus YHR079C, strain IRE1 (second series), active compounds read low 1.02 | S. cerevisiae deletion strains, locus YHR094C, strain hxt1, active compounds read low 1.03 | S. cerevisiae deletion strains, locus YHR129C, strain ARP1, active compounds read low 0.94 | S. cerevisiae deletion strains, locus YHR142W, strain chs7, active compounds read low 0.936 | S. cerevisiae deletion strains, locus YHR200W, strain rpn10, active compounds read low 0.968 | S. cerevisiae deletion strains, locus YIL066C, strain RNR3, active compounds read low 0.921 | S. cerevisiae deletion strains, locus YIL073C, strain SPO22, active compounds read low 0.886 | S. cerevisiae deletion strains, locus YIL125W, strain kgd1, active compounds read low 1.03 | S. cerevisiae deletion strains, locus YIR030C, strain dcg1, active compounds read low 1.01 | S. cerevisiae deletion strains, locus YJL092W, strain hpr5, active compounds read low 0.983 | S. cerevisiae deletion strains, locus YJL095W, strain BCK1, active compounds read low 0.927 | S. cerevisiae deletion strains, locus YJL115W, strain asf1, active compounds read low 1.01 | S. cerevisiae deletion strains, locus YJL129C, strain trk1, active compounds read low 1.01 | S. cerevisiae deletion strains, locus YJL134W, strain LCB3, active compounds read low 0.998 | S. cerevisiae deletion strains, locus YJL154C, strain vps35, active compounds read low 0.997 | S. cerevisiae deletion strains, locus YJL164C, strain tpk1, active compounds read low 0.967 | S. cerevisiae deletion strains, locus YJL166W, strain qcr8, active compounds read low 0.943 | S. cerevisiae deletion strains, locus YJL168C, strain set2, active compounds read low 1.01 | S. cerevisiae deletion strains, locus YJL187C, strain SWE1 (second series), active compounds read low 0.92 | S. cerevisiae deletion strains, locus YJL187C, strain SWE1, active compounds read low 0.967 | S. cerevisiae deletion strains, locus YJR075W, strain HOC1, active compounds read low 0.996 | S. cerevisiae deletion strains, locus YKL068W, active compounds read low 1.02 | S. cerevisiae deletion strains, locus YKL160W, strain elf1, active compounds read low 1.02 | S. cerevisiae deletion strains, locus YKL190W, strain CNB1, active compounds read low 0.967 | S. cerevisiae deletion strains, locus YKR001C, strain vps1, active compounds read low 0.988 | S. cerevisiae deletion strains, locus YKR026C, strain gcn3, active compounds read low 0.983 | S. cerevisiae deletion strains, locus YKR091W, strain srl3, active compounds read low 0.981 | S. cerevisiae deletion strains, locus YLL001W, strain dnm1, active compounds read low 0.959 | S. cerevisiae deletion strains, locus YLL026W, active compounds read low 0.961 | S. cerevisiae deletion strains, locus YLL041C, strain sdh2, active compounds read low 0.993 | S. cerevisiae deletion strains, locus YLR027C, strain aat2, active compounds read low 0.943 | S. cerevisiae deletion strains, locus YLR039C, strain RIC1, active compounds read low 1.11 | S. cerevisiae deletion strains, locus YLR058C, strain SHM2, active compounds read low 0.933 | S. cerevisiae deletion strains, locus YLR102C, strain apc9, active compounds read low 1.03 | S. cerevisiae deletion strains, locus YLR258W, strain gsy2, active compounds read low 0.963 | S. cerevisiae deletion strains, locus YLR262C, strain YPT6 (second series), active compounds read low 0.945 | S. cerevisiae deletion strains, locus YLR262C, strain YPT6, active compounds read low 1.14 | S. cerevisiae deletion strains, locus YLR268W, strain sec22, active compounds read low 0.943 | S. cerevisiae deletion strains, locus YLR320W, strain mms22, active compounds read low 0.917 | S. cerevisiae deletion strains, locus YLR357W, strain rsc2, active compounds read low 0.905 | S. cerevisiae deletion strains, locus YLR370C, strain arc18, active compounds read low 0.978 | S. cerevisiae deletion strains, locus YLR371W, strain rom2, active compounds read low 0.92 | S. cerevisiae deletion strains, locus YLR384C, strain iki3, active compounds read low 0.976 | S. cerevisiae deletion strains, locus YLR418C, strain cdc73, active compounds read low 1.02 | S. cerevisiae deletion strains, locus YML016C, strain PPZ1, active compounds read low 0.954 | S. cerevisiae deletion strains, locus YML032C, strain rad52, active compounds read low 1 | S. cerevisiae deletion strains, locus YML120C, strain ndi1, active compounds read low 1.01 | S. cerevisiae deletion strains, locus YML124C, strain tub3, active compounds read low 1.02 | S. cerevisiae deletion strains, locus YMR078C, strain ctf18, active compounds read low 1.04 | S. cerevisiae deletion strains, locus YMR125W, strain sto1, active compounds read low 1.01 | S. cerevisiae deletion strains, locus YMR129W, active compounds read low 0.993 | S. cerevisiae deletion strains, locus YMR205C, strain PFK2, active compounds read low 0.971 | S. cerevisiae deletion strains, locus YMR223W, strain ubp8, active compounds read low 0.959 | S. cerevisiae deletion strains, locus YMR231W, strain pep5, active compounds read low 0.975 | S. cerevisiae deletion strains, locus YMR263W, strain SAP30, active compounds read low 1 | S. cerevisiae deletion strains, locus YMR307W, strain GAS1, active compounds read low 0.946 | S. cerevisiae deletion strains, locus YNL067W, strain RPL9B, active compounds read low 0.995 | S. cerevisiae deletion strains, locus YNL071W, strain lat1, active compounds read low 0.986 | S. cerevisiae deletion strains, locus YNL233W, strain BNI4, active compounds read low 0.881 | S. cerevisiae deletion strains, locus YNL248C, strain rpa49, active compounds read low 0.963 | S. cerevisiae deletion strains, locus YNL250W, strain rad50, active compounds read low 1.06 | S. cerevisiae deletion strains, locus YNL271C, strain bni1, active compounds read low 1 | S. cerevisiae deletion strains, locus YNL298W, strain CLA4, active compounds read low 1.01 | S. cerevisiae deletion strains, locus YNL307C, strain MCK1, active compounds read low 1.02 | S. cerevisiae deletion strains, locus YNL322C, strain KRE1 (second series), active compounds read low 0.999 | S. cerevisiae deletion strains, locus YNR049C, strain mso1, active compounds read low 0.991 | S. cerevisiae deletion strains, locus YNR052C, strain pop2, active compounds read low 1 | S. cerevisiae deletion strains, locus YOL012C, strain htz1 0.804 | S. cerevisiae deletion strains, locus YOL147C, strain pex11, active compounds read low 1.01 | S. cerevisiae deletion strains, locus YOR001W, strain rrp6, active compounds read low 0.93 | S. cerevisiae deletion strains, locus YOR061W, strain CKA2, active compounds read low 0.924 | S. cerevisiae deletion strains, locus YOR069W, strain VPS5, active compounds read low 0.96 | S. cerevisiae deletion strains, locus YOR080W, strain dia2, active compounds read low 0.963 | S. cerevisiae deletion strains, locus YOR083W, strain WHI5, active compounds read low 0.928 | S. cerevisiae deletion strains, locus YOR106W, strain vam3, active compounds read low 0.907 | S. cerevisiae deletion strains, locus YOR136W, strain idh2, active compounds read low 1.03 | S. cerevisiae deletion strains, locus YOR144C, strain elg1, active compounds read low 1.02 | S. cerevisiae deletion strains, locus YOR184W, strain ser1, active compounds read low 0.971 | S. cerevisiae deletion strains, locus YOR265W, strain rbl2, active compounds read low 0.947 | S. cerevisiae deletion strains, locus YOR270C, strain vph1, active compounds read low 0.952 | S. cerevisiae deletion strains, locus YOR290C, strain snf2, active compounds read low 0.981 | S. cerevisiae deletion strains, locus YOR316C, strain cot1, active compounds read low 1.02 | S. cerevisiae deletion strains, locus YPL055C, strain LGE1, active compounds read low 0.871 | S. cerevisiae deletion strains, locus YPL078C, strain atp4, active compounds read low 1.02 | S. cerevisiae deletion strains, locus YPL106C, strain sse1, active compounds read low 0.901 | S. cerevisiae deletion strains, locus YPL240C, strain hsp82, active compounds read low 0.989 | S. cerevisiae deletion strains, locus YPR119W, strain clb2, active compounds read low 1.04 | S. cerevisiae deletion strains, locus YPR141C, strain kar3, active compounds read low 1.02 | S. cerevisiae deletion strains, locus YPR163C, strain tif3, active compounds read low 1.02 | S. cerevisiae deletion strains, locus YPR167C, strain met16, active compounds read low 0.967 | S. cerevisiae deletion strains, strain wtn01, active compounds read low 0.952
